Assay outcomes (PubChem)
HCV inh: HCV inhibition; 3.4% of 340,000 active; AID 651820; Potency, µM (series often up to 41.8 µM), for the others: top-dose activity change, negative = inhibition, hits mostly inhibitors; Huh7.5.1 HCVcc-Cre infection, luciferase reporter, 44 h; note: potency is the fitted concentration of half-maximal effect
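A cell-based infection assay in which seeded cells (1,000 per well) receive test compound after 4 h, are inoculated with HCVcc-Cre at approximately 0.5 moi, and are incubated 44 h before luminescence detection.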
Pf growth 48h: inhibits P. falciparum growth in the first generation, 48 h; P. falciparum luciferase growth in erythrocytes, 48 h; Potency, µM (titrated, usually from 28.7 µM), inactives show at the top dose activity change, negative = inhibition, usual class: inhibitors; 5.9% of 310,000 active; AID 504832; note: potency is the fitted concentration of half-maximal effect
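In quantitative HTS format, infected erythrocytes bearing luciferase-reporter parasites were treated for a single generation at 37 C. Luminescence after adding detection reagent served as the growth measure.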
HCMV inh: inhibitors of human cytomegalovirus; HFF cells, HCMV-luciferase reporter, 72 h; stronger effect = lower value; activity change, negative = inhibition, % at 57.5 µM; 4.5% of 410,000 active; in the data active = activity change below about -60%; inconclusive = no clear call, values can overlap the other calls; inactive = above about -39%
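Compounds were evaluated in HFFs infected with an HCMV luciferase reporter virus (MOI 1 PFU/cell). Luciferase in lysates collected 72 h post infection served as the replication measure.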
Pf growth 96h: inhibits malaria parasite growth, 96 h. Potency, µM (titrated, usually from 28.7 µM), for the others: at the top dose activity change, negative = inhibition, hits mostly inhibitors. AID 504834. P. falciparum luciferase reporter growth, 96 h. 6.9% of 320,000 active; note: potency is the fitted concentration of half-maximal effect
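Plates of compound plus infected erythrocytes (2% hematocrit, 0.05% parasitemia final) incubate 96 hours, 37 C, 5% CO2. Detection reagent added; reduced luminescence from the parasites' luciferase reporter flags inhibition.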
An asterisk follows results filed as active; ? = inconclusive; / = no result given; ! = a repeat was not active. Most compounds without a hit are left out; they make up all but 13% or so of the library. Unless noted, calls come from the whole dose curve; as a rule, active = well fitted inhibition curve with a large enough effect; inconclusive = small, poorly fitted or top-dose-only effect, or another doubt; inactive = no such curve, though single readings can be large or run the other way. % is set by controls: 0 for no effect and ±100 for the full control effect.

SMILES	HCV inh	Pf growth 48h	HCMV inh	Pf growth 96h
Cc1ccc(NC(=O)c2cn(CCC#N)nc2-c2ccc3c(c2)OCCO3)c([N+](=O)[O-])c1	0%	2%	?	?
Cc1sc2ncnc(Sc3ccccc3C(=O)Nc3ccc(C#N)cc3)c2c1C	25µM*	10µM*	?	?
CCc1ccccc1NC(=O)CSc1nnc(COc2ccccc2Cl)o1	/	/	-10	/
Cn1cnc([N+](=O)[O-])c1Sc1nc(N)nc2c1ncn2C1CC(O)C(CO)O1 (configuration not stated)	?	/	-82*	/
COc1ccc(NS(=O)(=O)c2ccc(N/N=C(\C)c3ccncc3)c([N+](=O)[O-])c2)cc1	4.5µM*	?	-67*	-14%
CC(C)=CCOc1ccc(/C=C/C(=O)c2ccc(OCC=C(C)C)cc2OCC(=O)O)cc1	/	-12%	/	-17%
Cc1nc2ccccc2c(=O)n1NC(=O)c1ccc(F)cc1Cl	2%	7%	64	9.3µM*
COc1ccc(CCNC(=O)c2cnc3sc(N4CCC(C)CC4)nn3c2=O)cc1OC	/	/	4	/
Cc1ccc(-n2c(C)cc(C(=O)COc3cccnc3[N+](=O)[O-])c2C)cc1	?	11%	-99*	-18%
O=C(Nc1cn(-c2ccccc2)nc1-c1ccc(F)cc1)c1ccccc1	-19%	4%	-61*	?
Cc1c(C(=O)NCCc2ccccc2)oc2ccc(S(=O)(=O)N3CCOCC3)cc12	?	?	-19	-3%
Cc1ccc(-c2nnn3c2nc(NCCc2ccccc2)c2ccccc23)cc1	/	/	28	/
CCOC(=O)C1CCN(Cc2cc(=O)n3c(-c4ccccc4)csc3n2)CC1	11%	-21%	-16	-16%
CCOC(=O)c1c(-c2ccccc2)oc2ccc(N(C(C)=O)S(=O)(=O)c3ccc(CC)cc3)cc12	/	/	0	/
CC(=O)C(C)Oc1ccc2c3c(c(=O)oc2c1)CCCCC3 (configuration not stated)	35µM*	73%	4	/
CC1=NN(c2nc(-c3ccccc3)cs2)C(=O)C1N=Nc1ccccc1 (configuration not stated)	-14%	11%	-9	45%
COc1ccc(S(=O)(=O)Oc2ccc3c(c2)O/C(=C\c2cccnc2)C3=O)cc1	?	/	-110*	-5%
CSc1ccc(/C=C/c2nc3ccccc3n2S(=O)(=O)c2ccc(F)c(C)c2)cc1	/	/	-36	/
CCC(=O)Nc1ccc(C)cc1-c1nc2ccccc2n(CC(=O)c2ccc(C)cc2)c1=O	/	/	12	/
CC(=O)O/N=C/c1c(N2CCOCC2)n(C)c2ccccc12	?	3.7µM*	-93*	3.7µM*
CC1=C(C(=O)Nc2ccccc2)C(c2ccc[nH]2)n2ncnc2N1 (configuration not stated)	/	9%	?	6%
CN(CCOc1ccc(Cl)cc1)C(=O)c1cccc(S(=O)(=O)N2CCN(c3ccc(F)cc3)CC2)c1	2.8µM*	/	/	/
CCOC(=O)CC(=O)CSc1nc2ccccc2c(=O)n1CCc1ccc(S(N)(=O)=O)cc1	/	/	-13	/
COc1cccc(-c2cc(C(=O)Nc3cnn(Cc4ccc(F)cc4)c3)no2)c1	-4%	5%	-40	2.1µM*
COC(=O)c1sc2ccccc2c1NC(=O)c1ccc(S(=O)(=O)N2CC(C)CC(C)C2)cc1 (configuration not stated)	-5%	-10%	?	-15%
SMILES	HCV inh	Pf growth 48h	HCMV inh	Pf growth 96h
Cc1ccc(Cn2cc(C(=O)c3ccc(F)cc3)c(=O)c3cc4c(cc32)OCCO4)cc1	?	-25%	-4	12µM*
COC(=O)C1=NN(C(=O)c2ccccc2)C(C)(O)C1 (configuration not stated)	9%	/	-4	-24%
Cc1ccccc1Cn1nc(C)c(NC(=O)c2noc3c2CC(C(C)(C)C)CC3)c1C (configuration not stated)	-5%	?	?	68%
COc1ccc(-n2c(/C=C3\C(=O)N(C)c4ccccc43)nc3ccccc3c2=O)cc1	-14%	6.6µM*	-19	12µM*
CCC(Cc1ccccc1)NC(=O)CN1C(=O)COc2ccc(S(=O)(=O)N3CCCCCC3)cc21 (configuration not stated)	/	/	1	/
O=C(O)C1CCCCC1C(=O)NCCc1c[nH]c2ccccc12 (configuration not stated)	10%	4%	10	?
CCCN(Cc1cccs1)C(=O)Nc1cc(Cl)c(OC)cc1OC	/	/	-17	/
O=C(Nc1cccc(F)c1)c1cccnc1	-3%	-1%	-22	7.4µM*
COc1ccc(NC(=O)COc2ccc(S(=O)(=O)NC3CCCCC3)cc2)cc1OC	/	/	3	/
CC(C)CCn1cnc2c(sc3nc4c(cc32)CSC(C)(C)C4)c1=O	25%	265%	-74*	211%
O=C(CCCn1c(=S)[nH]c2cc3c(cc2c1=O)OCO3)NCc1cccc(Cl)c1	13%	-29%	-13	9.3µM*
O=C(CCCC(=O)Nc1cccc(Br)c1)N/N=C/c1cc([N+](=O)[O-])ccc1O	0%	10µM*	20	34%
CCc1ccc(CNC(=O)c2ccc(NC(=O)N3CCCCc4ccccc43)cc2)cc1	/	/	0	/
CC(C)CCn1c(N)c(C(=O)OCC2CCCO2)c2nc3ccccc3nc21 (configuration not stated)	13µM*	?	-24	?
COc1cccc(CNC(=O)CN2C(=O)N(c3ccc(C)cc3C)S(=O)(=O)c3ccccc32)c1OC	/	/	-14	/
Cc1cc(NC(=O)c2cc(C(C)C)on2)nn1Cc1ccc(Cl)cc1	?	/	-21	9.3µM*
Cc1cc(C)c(C2=CC(=O)C[C@H](c3ccc4c(c3)OCO4)C2)c(C)c1	-13%	9%	-61*	?
CCCc1ccc2oc(C(=O)N(C)Cc3cnccn3)c(C)c2c1	10%	2%	29	10µM*
Cc1cccc(N2CCN(C(=O)c3sc4nc5n(c(=O)c4c3C)CCC5)CC2C)c1 (configuration not stated)	/	/	-13	/
c1ccc2c(N3CCNCC3)nsc2c1	?	13µM*	-107*	-23%
CCOc1cc(CNC(C)C(O)c2ccccc2)cc(Cl)c1OCC (configuration not stated)	-24%	1.5µM*	79	?
COc1cc2c(c(OC)c1OC)-c1ccc(SC)c(=O)cc1C(N)CC2 (configuration not stated)	-10%	/	-88*	/
CCOC(=O)C1CCN(C(=O)CCc2c(C)nc3ncnn3c2C)CC1	16%	/	21	15µM*
CCn1ccnc1CN1CCc2c([nH]c3ccccc23)C1CC(C)C (configuration not stated)	3%	?	39	?
c1coc(Cn2c(SCc3nc4ccccc4[nH]3)nnc2-c2cccs2)c1	-4%	-22%	?	10µM*
CCN1C(C(=O)c2ccccc2)=C(OC(=O)C(C)C)c2ccccc2S1(=O)=O	/	/	-33	/
CCOc1ccccc1NC(=O)CN1Cc2ccccc2C1=O	/	/	-8	/
CCn1cc(C(=O)OCC(=O)Nc2cc(Cl)ccc2C)c(=O)c2ccc(C)nc21	/	/	-8	/
COc1ccc(CCNCc2ccc(OCc3ccccc3)cc2)cc1	-9%	26%	-89*	40%
CCCCCn1c(=O)[nH]c2cc(C(=O)NC(C)CC)ccc2c1=O (configuration not stated)	/	/	-2	/
